What was measured:
Assay in all cases: log2 ratio of Biotin-Ahx-Ub-VS probe labelling (fragment/DMSO); higher = less target engagement (more negative = stronger competition), active = hit call of the paper (q ≤ 0.05, log2 ratio ≤ -1)
Settings in all cases: compound concentration: 200 uM; treatment time: 3 h
USP19 = biological target: T1, USP19 (UniProt O94966)
T1 sequence (whole entry): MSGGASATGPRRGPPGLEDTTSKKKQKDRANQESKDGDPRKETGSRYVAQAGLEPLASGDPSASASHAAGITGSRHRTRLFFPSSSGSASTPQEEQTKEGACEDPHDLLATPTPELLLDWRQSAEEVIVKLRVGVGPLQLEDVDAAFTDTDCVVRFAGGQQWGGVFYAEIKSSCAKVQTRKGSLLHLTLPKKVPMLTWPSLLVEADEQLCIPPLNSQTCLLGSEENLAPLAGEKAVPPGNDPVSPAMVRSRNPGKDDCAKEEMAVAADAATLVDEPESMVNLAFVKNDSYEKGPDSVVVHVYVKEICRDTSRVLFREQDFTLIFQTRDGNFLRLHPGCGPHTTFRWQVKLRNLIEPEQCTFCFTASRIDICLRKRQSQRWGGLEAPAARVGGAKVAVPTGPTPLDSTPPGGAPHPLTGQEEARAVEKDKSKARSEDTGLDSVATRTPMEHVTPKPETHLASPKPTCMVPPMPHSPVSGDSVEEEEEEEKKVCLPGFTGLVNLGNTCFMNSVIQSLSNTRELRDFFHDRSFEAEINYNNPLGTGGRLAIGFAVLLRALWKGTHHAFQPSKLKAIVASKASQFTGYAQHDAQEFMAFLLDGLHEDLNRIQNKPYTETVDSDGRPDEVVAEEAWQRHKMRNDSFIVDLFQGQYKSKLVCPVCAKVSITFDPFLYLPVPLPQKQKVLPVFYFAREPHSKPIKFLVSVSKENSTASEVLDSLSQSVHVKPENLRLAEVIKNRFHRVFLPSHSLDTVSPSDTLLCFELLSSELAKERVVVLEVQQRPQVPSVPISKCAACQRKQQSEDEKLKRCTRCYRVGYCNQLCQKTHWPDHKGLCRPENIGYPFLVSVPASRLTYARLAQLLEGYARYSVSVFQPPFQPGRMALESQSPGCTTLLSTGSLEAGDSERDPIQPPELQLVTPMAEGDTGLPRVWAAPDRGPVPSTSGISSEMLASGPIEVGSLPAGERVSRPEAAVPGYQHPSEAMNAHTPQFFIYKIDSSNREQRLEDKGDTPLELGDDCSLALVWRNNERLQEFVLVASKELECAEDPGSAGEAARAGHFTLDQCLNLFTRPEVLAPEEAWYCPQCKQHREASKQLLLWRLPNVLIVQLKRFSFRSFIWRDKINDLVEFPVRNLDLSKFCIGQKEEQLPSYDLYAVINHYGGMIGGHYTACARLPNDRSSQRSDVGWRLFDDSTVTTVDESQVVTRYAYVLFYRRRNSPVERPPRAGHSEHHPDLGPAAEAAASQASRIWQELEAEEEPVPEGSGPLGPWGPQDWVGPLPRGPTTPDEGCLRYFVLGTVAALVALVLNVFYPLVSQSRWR
In short: (§1)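 Labelling with Biotin-Ahx-Ub-VS (0.5 µM final, 1 h) followed a 3 h triplicate treatment of HEK293T lysate (495 µg per sample, Tris/CHAPS/IGEPAL buffer with protease inhibitors) with fragment at 200 µM or vehicle. Labelled DUBs were NeutrAvidin-enriched, digested with LysC and trypsin, and run by diaPASEF LC-MS/MS. The values, average log2 fragment/vehicle ratios by unpaired t-test, come from global-median-normalised Spectronaut label-free quantities. Proteins with ≥2 unique peptides were used.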

USP22 = biological target: T2, USP22 (UniProt Q9UPT9)
T2 sequence (whole entry): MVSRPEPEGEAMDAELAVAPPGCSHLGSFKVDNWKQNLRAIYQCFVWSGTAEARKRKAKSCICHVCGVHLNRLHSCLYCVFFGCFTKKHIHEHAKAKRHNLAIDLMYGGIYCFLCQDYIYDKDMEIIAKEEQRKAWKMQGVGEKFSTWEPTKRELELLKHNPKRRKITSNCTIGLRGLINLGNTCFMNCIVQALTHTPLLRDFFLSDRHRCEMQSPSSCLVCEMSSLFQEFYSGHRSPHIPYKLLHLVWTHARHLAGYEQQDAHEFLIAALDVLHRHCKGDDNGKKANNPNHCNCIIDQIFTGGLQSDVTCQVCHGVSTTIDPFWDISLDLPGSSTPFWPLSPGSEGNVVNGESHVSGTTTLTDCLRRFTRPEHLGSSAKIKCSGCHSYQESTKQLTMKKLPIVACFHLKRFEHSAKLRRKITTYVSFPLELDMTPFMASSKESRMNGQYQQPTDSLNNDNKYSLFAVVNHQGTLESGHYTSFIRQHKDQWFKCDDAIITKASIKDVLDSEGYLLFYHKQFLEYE
In short: as §1

USP24 = USP24 (UniProt Q9UPU5)
In short: as §1

USP25 = biological target: T3, USP25 (UniProt Q9UHP3)
T3 sequence (whole entry): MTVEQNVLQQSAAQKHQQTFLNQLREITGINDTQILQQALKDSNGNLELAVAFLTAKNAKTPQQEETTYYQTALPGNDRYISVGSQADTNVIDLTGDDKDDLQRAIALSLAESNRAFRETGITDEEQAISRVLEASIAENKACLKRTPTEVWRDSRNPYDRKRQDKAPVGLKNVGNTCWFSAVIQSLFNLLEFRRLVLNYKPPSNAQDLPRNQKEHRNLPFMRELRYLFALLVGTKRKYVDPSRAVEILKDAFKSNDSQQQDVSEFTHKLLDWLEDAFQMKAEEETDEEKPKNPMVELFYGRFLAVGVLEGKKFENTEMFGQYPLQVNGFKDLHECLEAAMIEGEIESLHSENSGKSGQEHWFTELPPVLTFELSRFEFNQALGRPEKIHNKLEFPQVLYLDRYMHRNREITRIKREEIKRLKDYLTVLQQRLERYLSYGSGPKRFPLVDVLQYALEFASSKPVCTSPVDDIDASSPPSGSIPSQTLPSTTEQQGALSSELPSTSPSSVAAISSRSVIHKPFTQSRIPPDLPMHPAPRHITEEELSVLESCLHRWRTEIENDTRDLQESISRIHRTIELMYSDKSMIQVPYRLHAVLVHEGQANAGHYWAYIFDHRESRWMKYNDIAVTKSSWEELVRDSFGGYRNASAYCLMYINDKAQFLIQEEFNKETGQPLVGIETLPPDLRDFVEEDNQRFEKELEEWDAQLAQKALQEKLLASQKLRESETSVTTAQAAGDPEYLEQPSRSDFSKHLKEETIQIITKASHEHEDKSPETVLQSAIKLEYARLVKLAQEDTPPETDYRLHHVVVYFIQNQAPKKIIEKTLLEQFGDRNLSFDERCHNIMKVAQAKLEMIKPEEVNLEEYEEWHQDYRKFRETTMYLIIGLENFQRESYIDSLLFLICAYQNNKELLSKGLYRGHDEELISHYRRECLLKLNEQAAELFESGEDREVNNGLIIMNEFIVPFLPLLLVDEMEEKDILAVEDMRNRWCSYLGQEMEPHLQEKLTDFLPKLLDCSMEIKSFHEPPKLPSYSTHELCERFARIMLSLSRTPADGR
In short: as §1

USP28 = biological target: T4, USP28 (UniProt Q96RU2)
T4 sequence (whole entry): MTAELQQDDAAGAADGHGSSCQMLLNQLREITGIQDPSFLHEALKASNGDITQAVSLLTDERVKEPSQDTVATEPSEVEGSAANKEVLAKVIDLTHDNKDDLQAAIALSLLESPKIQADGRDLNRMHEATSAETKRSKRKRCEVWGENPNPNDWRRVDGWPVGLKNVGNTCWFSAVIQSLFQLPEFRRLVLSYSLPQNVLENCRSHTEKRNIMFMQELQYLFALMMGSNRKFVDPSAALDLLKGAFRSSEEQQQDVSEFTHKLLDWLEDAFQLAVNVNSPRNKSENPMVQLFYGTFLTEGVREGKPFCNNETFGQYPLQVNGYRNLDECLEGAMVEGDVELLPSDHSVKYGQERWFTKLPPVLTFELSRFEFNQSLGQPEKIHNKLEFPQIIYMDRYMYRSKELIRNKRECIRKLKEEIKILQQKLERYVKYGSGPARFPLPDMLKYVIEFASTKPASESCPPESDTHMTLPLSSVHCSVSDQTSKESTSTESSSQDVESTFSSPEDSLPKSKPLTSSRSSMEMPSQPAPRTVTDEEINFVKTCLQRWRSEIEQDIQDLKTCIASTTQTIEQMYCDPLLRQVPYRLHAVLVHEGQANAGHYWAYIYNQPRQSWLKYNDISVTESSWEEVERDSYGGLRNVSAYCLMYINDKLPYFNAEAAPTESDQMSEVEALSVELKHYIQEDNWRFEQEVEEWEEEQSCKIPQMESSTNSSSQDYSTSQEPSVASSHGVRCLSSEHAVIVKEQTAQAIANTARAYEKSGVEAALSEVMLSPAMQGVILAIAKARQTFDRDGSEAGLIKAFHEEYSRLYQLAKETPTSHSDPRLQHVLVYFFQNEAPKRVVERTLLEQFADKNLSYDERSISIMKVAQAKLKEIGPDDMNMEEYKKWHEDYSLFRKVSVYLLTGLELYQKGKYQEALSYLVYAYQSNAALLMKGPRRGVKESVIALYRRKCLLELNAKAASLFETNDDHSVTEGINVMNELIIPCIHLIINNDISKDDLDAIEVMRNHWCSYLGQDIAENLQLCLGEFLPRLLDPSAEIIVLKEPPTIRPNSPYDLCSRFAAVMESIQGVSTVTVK
In short: as §1

Measured: log2 ratio of Biotin-Ahx-Ub-VS probe labelling

Sequence of USP24 (Q9UPU5 whole entry): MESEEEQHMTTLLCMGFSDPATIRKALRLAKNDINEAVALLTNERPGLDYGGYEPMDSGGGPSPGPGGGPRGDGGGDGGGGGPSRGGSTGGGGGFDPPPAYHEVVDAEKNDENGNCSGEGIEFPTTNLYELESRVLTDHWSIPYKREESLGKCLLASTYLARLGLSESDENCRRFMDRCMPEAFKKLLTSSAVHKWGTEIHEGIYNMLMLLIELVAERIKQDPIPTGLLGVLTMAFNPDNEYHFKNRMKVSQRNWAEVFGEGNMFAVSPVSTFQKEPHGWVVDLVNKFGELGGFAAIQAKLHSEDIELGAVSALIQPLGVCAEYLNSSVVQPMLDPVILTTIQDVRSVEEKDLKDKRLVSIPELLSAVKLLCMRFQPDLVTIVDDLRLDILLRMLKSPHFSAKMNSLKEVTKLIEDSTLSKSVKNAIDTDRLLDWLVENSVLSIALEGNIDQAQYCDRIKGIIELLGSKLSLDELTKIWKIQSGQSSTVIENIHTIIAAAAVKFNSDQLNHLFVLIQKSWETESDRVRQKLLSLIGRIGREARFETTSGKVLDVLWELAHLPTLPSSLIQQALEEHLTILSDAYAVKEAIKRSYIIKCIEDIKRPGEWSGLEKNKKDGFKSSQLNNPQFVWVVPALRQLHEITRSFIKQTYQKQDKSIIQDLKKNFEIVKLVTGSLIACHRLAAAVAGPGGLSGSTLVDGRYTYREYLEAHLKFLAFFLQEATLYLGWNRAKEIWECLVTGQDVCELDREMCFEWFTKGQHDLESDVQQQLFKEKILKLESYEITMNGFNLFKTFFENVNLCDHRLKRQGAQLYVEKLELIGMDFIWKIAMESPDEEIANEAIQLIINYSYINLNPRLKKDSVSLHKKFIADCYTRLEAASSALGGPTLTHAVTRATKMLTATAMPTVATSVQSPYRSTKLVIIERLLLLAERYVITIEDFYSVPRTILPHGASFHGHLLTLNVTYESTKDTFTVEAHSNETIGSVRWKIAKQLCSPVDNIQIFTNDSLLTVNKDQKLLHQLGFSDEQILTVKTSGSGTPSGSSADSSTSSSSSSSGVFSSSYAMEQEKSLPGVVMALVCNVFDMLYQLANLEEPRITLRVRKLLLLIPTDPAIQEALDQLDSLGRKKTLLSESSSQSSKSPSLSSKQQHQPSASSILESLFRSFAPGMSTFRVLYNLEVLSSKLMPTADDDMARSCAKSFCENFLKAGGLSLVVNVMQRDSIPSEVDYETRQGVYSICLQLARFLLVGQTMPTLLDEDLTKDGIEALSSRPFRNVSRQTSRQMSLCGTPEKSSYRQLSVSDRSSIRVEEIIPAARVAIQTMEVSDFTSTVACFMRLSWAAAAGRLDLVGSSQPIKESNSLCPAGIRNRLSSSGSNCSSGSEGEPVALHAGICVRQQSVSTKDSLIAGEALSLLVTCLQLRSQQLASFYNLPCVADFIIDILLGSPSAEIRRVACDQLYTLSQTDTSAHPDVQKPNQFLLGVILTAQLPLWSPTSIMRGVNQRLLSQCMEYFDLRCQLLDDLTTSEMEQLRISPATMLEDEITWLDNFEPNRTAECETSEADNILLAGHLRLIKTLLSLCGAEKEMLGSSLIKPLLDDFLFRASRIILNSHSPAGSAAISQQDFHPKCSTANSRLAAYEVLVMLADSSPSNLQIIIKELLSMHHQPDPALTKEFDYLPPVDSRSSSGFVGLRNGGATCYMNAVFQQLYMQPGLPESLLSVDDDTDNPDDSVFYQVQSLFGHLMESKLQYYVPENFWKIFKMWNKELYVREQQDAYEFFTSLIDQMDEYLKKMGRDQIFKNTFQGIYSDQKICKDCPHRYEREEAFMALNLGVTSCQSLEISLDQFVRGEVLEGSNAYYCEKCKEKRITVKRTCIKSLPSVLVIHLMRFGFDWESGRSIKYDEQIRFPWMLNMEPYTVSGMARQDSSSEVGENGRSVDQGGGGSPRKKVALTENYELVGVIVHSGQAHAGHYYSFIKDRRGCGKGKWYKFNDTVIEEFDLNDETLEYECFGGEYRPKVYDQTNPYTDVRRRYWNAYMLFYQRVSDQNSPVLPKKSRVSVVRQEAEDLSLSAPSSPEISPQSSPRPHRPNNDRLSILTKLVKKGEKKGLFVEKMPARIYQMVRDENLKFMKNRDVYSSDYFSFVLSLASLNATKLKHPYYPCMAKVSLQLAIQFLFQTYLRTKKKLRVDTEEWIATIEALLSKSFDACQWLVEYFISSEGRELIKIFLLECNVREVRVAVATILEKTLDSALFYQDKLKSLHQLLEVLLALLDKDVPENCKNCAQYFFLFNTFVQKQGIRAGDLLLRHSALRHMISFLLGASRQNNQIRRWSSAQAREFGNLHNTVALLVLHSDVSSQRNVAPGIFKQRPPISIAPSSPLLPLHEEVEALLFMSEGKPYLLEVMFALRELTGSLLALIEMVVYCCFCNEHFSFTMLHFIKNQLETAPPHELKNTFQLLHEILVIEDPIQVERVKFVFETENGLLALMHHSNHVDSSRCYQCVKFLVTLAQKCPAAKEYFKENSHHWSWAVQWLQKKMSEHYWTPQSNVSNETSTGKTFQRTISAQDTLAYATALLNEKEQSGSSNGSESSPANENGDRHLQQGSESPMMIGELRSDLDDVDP

Cc1ccc(N2CCC(NC(=O)CCl)C2=O)cc1 (stereo not given)
inactive: USP19 0.0818 | USP22 -0.233 | USP24 0.141 | USP25 0.0471 | USP28 -0.0346
